Compounds with a hit are over-represented: about 2.4% of the library has one in this group of screens.
Epigenetic reg: derepresses silenced GFP reporter in murine cells. murine LDR cells, GFP reporter derepression, 30 h. 280,000 compounds, 0.2% hits. AID 1865. Potency, µM (titrated, usually from 53.9 µM), inactives show top-dose GFP activation, most hits filed as activators; also: % of control where 0% means no effect; nearly all actives have a fitted effect of over 60% in size
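Murine LDR cells bearing a silenced CMV-driven GFP reporter were exposed to compound for 30 h at 37 C. After PBS washes, GFP-positive cells (20-120 um objects) counted by laser-scanning microplate cytometry.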
PINK1 modulator: PINK1 expression modulation; 410,000 compounds, 0.2% hits; Potency, µM (doses to about 76.6 µM), without a hit: at the highest dose activation (PINK1 increase), usual class: activators; PINK1 immunofluorescence, high-content cytometry, 24 h; active = well fitted activation curve with a large enough effect; inconclusive = small, poorly fitted or top-dose-only effect; cell line not stated here; also: % of control where 0% means no effect; nearly all actives have a fitted effect of over 65% in size
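Stable cell line, 250 cells/well, 12 h attachment; compounds pinned at 5 concentrations, 24 h; CCCP control. Fixed with nuclear dye, primary antibodies 12 h at 10 degrees C, secondary plus cell stain; laser-scanning cytometer read.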
Nrf2 block: inhibitors of Nrf2 signaling; A549 ARE-Fluc reporter, luciferase luminescence, 18-24 h; Potency, µM (top dose mostly 46 µM), without a hit: top-dose activity change, negative = inhibition, actives largely listed as inhibitors; 360,000 compounds, 2.1% hits; also: % is scaled to controls: 0 for no effect and ±100 for the full control effect; nearly all actives have a fitted effect of over 60% in size
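Reporter: ARE-Fluc in A549. Exposure: 18-24 h, 37 °C, 5% CO2, 5% FBS OPTI-MEM. Readouts: fluorescent cytotoxicity (CellTiter-Fluor), then luminescent Nrf2 signal after BugLite.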
A549 viability: kills or reduces viability of A549 cells in Nrf2 counter-screen | Potency, µM (top dose mostly 46 µM), for the others: at the highest dose activity change, negative = cytotoxicity, most hits filed as inhibitors | 390,000 compounds, 0.16% hits | A549 ARE-Fluc cells, CellTiter-Fluor viability, 18-24 h; also: % is scaled to controls: 0 for no effect and ±100 for the full control effect
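A549 ARE-Fluc cells in 5% FBS OPTI-MEM, 5000 cells/well, rested 2 h then exposed to compounds in concentration-response for 18-24 h at 37 °C. Viability by CellTiter-Fluor fluorescence (Ex 405/Em 525) after 30 min; luciferase luminescence (BugLite, 15 min, RT) read afterwards.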
Nrf2 ARE act: activators of Nrf2 (ARE) signaling; AREc32 ARE-luciferase reporter (MCF7-derived line), luminescence, 24 h; Potency, µM (doses to about 46.1 µM), for the others: at the highest dose activation, actives largely listed as activators; 410,000 compounds, 0.31% hits; AID 624171; also: % of control where 0% means no effect; nearly all actives have a fitted effect of over 65% in size
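Luminescent ARE reporter assay in AREc32_Fluc cells: overnight plating at 37 deg C, 24 hr compound incubation, Steady-Glo added, 30 min RT before reading.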
* = called active by the depositor; ? = inconclusive; · = no result shown; [ ] = another dose, or the depositor's remark. Unless noted, calls follow the shape of the dose curve; as a rule, active = well fitted curve in the direction sought with a large enough effect; inconclusive = small, poorly fitted or top-dose-only effect, or another doubt; inactive = no such curve, though single readings can be large; an effect the other way counts as inactive or inconclusive. Potency is read from the fitted curve at half-maximal effect.

SMILES	Epigenetic reg	PINK1 modulator	Nrf2 block	A549 viability	Nrf2 ARE act
CC(=O)N1CCN(c2ccc(NCc3cccc(C)c3)cc2)CC1	·	1%	15µM*	-3%	6%
CS(=O)(=O)/C=C/c1nc(Nc2cc(F)cc(F)c2)c2ncn(CC(F)F)c2n1	·	·	7%	-1%	·
COc1ccccc1C1CC(=O)Nc2cc3c(cc21)OCCO3 (configuration not stated)	3%	15%[38.3 µM]	?	-20%	0%
O=C(Nc1ccc2oc(=O)ccc2c1)c1ccc(-c2ccc(Cl)cc2)o1	0%	1%	-5%	10%	0%
C1=C(c2ccc3c(c2)CN(Cc2cccn2-c2ncccn2)CCO3)Cc2ccccc21	·	0%	·	·	·
COc1ccc(N2CCN(C(=O)CSc3ncnc4c3cnn4-c3ccccc3C)CC2)cc1	0%	9%	1%	-3%	-1%
COc1cccc(CNc2ncnc3cc(Cl)ccc23)c1	0%	-2%	?	7%	17%
Cc1c(CCC(=O)NCCCCCC(=O)O)c(=O)oc2c(C)c3oc4c(c3cc12)CCCC4	·	0%	?	2%	-1%
CC(=O)c1c(C)[nH]c2ccc(OCC(O)CNCCc3ccccc3)cc12 (configuration not stated)	·	0%	·	·	·
O=C(Nc1ccc(F)c(F)c1)c1ccc(-n2cncn2)c([N+](=O)[O-])c1	·	-2%	10µM*	-15%	2%
CC(C)Nc1ncnc2c1cnn2Cc1ccccc1Cl	·	3%	13µM*	2%	0%
Cc1ccc(/C=C/C(=O)c2ccccc(=O)c2O)cc1C	?	-2%	21µM*	?	17%
COc1cccc(-n2cc(C(=O)NCCc3ccc(C)cc3)c3ccccc3c2=O)c1	0%	-1%	-4%	-4%	0%
COc1cc(C(=O)Nc2nnc(S(=O)(=O)N(C)c3ccccc3)s2)cc(OC)c1OC	10µM*	0%	?	2%	7%
CCOc1ccccc1-c1nnc2n1N=C(c1cccc(OC)c1)CS2	·	·	11%	-2%	·
CCC(=O)N1N=C(c2c(-c3ccccc3)c3cc(Cl)ccc3[nH]c2=O)CC1c1ccco1 (configuration not stated)	2%	2%	23µM*	?	3%
CN(C)c1ccc(/C=C2\C=Cc3ccccc32)c(F)c1	·	15%	·	·	·
Cc1c(CN(C)C(=O)c2cc(-c3ccccc3)nc3ccc(Br)cc23)cnn1C	1%	0%	9.2µM*	0%	-1%
COCCOc1ccc(C(F)(F)F)cc1NC(=O)c1ccc(F)cc1	-1%	11%	10%	-2%	5%
Cc1cccc(NC(=O)c2c(Br)sc3c2CCCC3)c1	-1%	2%	-30%	11%	11%
O=C(c1cc2nc(-c3cccs3)cc(C(F)(F)Cl)n2n1)N1CCCc2ccccc21	-1%	·	0%	10%	2%
O=C1Nc2ccccc2N(O)N1c1ccc(Cl)cc1	-4%	2%	-1%	-5%	0%
COC(=O)c1c(OCc2ccccn2)cc(=O)n2c1CCN(Cc1cccc(C(F)(F)F)c1)CC2	·	1%	·	·	·
CCc1ccc(-c2cc(C(=O)N/N=C/c3ccccn3)[nH]n2)cc1	1%	7%	-9%	-14%	0%
Oc1c(C(c2ccccc2)N2CCC3(CC2)OCCO3)sc2nc(-c3ccco3)nn12 (configuration not stated)	0%	0%	·	-1%	0%
SMILES	Epigenetic reg	PINK1 modulator	Nrf2 block	A549 viability	Nrf2 ARE act
COCc1c(C(=O)NC2CCCCCC2)cnn1-c1nccc(-c2cc(C)sc2C)n1	·	0%	·	·	·
COc1ccc(-c2cc3nc(-c4ccccc4)cc(N4CCCC(O)C4)n3n2)cc1 (configuration not stated)	1%	1%	13µM*	?	-4%
CC(=O)c1cccc(NC(=O)c2cc(-c3ccc4c(c3)OCCO4)on2)c1	0%	0%	?	-5%	-1%
COc1cc(-c2nnc(NC(=O)CCS(=O)(=O)c3ccccc3)o2)cc(OC)c1OC	·	5%	4%	-26%	11µM*
CCOC(=O)c1ccccc1NC1c2ccccc2C(=O)N1C1CCN(C(=O)OCC)CC1 (configuration not stated)	0%	5%	16µM*	3%	4%
Oc1ccc(-c2nccc(-c3cccs3)n2)cc1	-1%	0%	?	-6%	10µM*
CC1(C)CC(=O)C2=C(C1)Oc1nc3ccccc3cc1C2C(C#N)C#N (configuration not stated)	-2%	-2%	?	?	7.1µM*
c1coc(-c2ccnc3nc(-n4cccc4)nn23)c1	7%	-1%	8%	-1%	7.9µM*
Cc1cccc(NS(=O)(=O)c2ccc(NC(=O)N3CCCCC3)cc2)c1	·	-1%	18µM*	-19%	-1%
Cc1nnsc1S(=O)(=O)c1ccccc1	·	4%	8.2µM*	0%	1%
COc1cc2c(C(=O)N3CCOCC3)c(CSc3ccccc3)n(C)c2cc1Br	1%	1%	26µM*	?	2%
CCC1CN(Cc2cn[nH]c2-c2ccc(F)cc2)Cc2cc(OC)ccc2O1 (configuration not stated)	·	6%	·	·	·
Cn1nnnc1Sc1ncnc2scc(I)c12	·	·	-23%	?	·
CCn1cnc2c(Nc3ccc(Cc4cccnc4)cc3)nc(C#N)nc21	·	·	?	-14%	·
COCc1ccc(O)c2ncccc12	4.5µM*	1%	-20%	-12%	10%
N#Cc1c(NC(=O)CSc2nc(N)cc(=O)[nH]2)sc2c1CCCCCC2	0%	·	7.3µM*	-5%	0%
COCCn1c(C)cc(C(=O)CSc2nnc(C)s2)c1C	0%	0%	15µM*	-2%	-1%
Brc1cccc[n+]1CCCC[n+]1ccccc1Br	·	1%	·	·	·
CCC(O)CNC(=O)c1cnn(-c2ncc3c(n2)-c2ccccc2CCC3)c1C1CC1 (configuration not stated)	·	0%	·	·	·
CCOC(=O)CC1C(=O)NCCN1c1nc2ccc(C)cn2c(=O)c1/C=C1\SC(=S)N(C(C)CC)C1=O (configuration not stated)	-3%	·	·	·	·
O=C(Nc1ccc(S(=O)(=O)N2CCc3ccccc32)cc1)c1ccco1	-1%	?	23µM*	0%[1.84 µM]	7%
CCc1ccc(C(=O)c2cn(Cc3ccc(F)cc3)c3cc(OC)c(OC)cc3c2=O)cc1	0%	-1%	-7%	21µM*	-3%

Source: PubChem BioAssay (National Center for Advancing Translational Sciences (NCATS))
